# A selection: hits, their analogues and other compounds. The true share with any hit is near 0.95%.
# A488 fluor: compound fluoresces in the A488 spectral region; compound autofluorescence, A488 spectral region, dye equivalency; Compound Type: qHTS ECL - MLSMR; 59,000 tested, 0.1% active; max dye equivalency, M
#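 Read-out: relative fluorescence at 480/540 nm, expressed as Alexa 488 dye-equivalent concentration from a six-point A488 standard included per plate. Conditions: 100 mM Tris, pH 8.0; 15 min incubation, room temperature.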
# Rhodamine fluor: compound autofluorescence in rhodamine spectral region | Rhodamine-region fluorescence, 547/598 nm, Tris buffer; active compounds read high | 59,000 tested, 0.05% active | max dye-equivalent concentration, M | AID 594; in the data active = max dye-equivalent concentration above about 11 nM; inconclusive = between about 1.1 nM and that limit
#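 Intensities are converted to rhodamine-equivalent concentration using a six-point rhodamine standard on each plate. Compounds sit 15 min at room temperature in 100 mM Tris buffer, pH 8.0; read uses the 547/598 nm excitation/emission pair.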
# Resorufin autofl: compounds fluorescent in resorufin spectral region | Compound fluorescence, resorufin region 547/598 nm, buffer; active compounds read high | 59,000 tested, 0.04% active | AID 588 | max dye-equivalent concentration, M
#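 Intrinsic fluorescence profiled in the resorufin window (ex 547 nm, em 598 nm) after 15 min at room temperature in pH 8.0 Tris buffer (100 mM); responses normalized against a six-point resorufin standard series as dye-equivalent concentration.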
# Texas Red fluor: Texas Red region autofluorescence; 59,000 tested, 0.06% active; max dye-equivalent concentration, M; AID 587; Compound fluorescence, Texas Red channel, 547/618 nm; active compounds read high; in the data active = max dye-equivalent concentration above about 10 nM; inconclusive = between about 1.1 nM and that limit
#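 Compound titrations in 100 mM Tris pH 8.0 were incubated 15 min at room temperature and read at 547 nm excitation / 618 nm emission. Texas Red six-point standard curve on each plate converted fluorescence to dye-equivalent concentration.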
# Fluorescein fluor: compound fluoresces in the fluorescein spectral region; Compound autofluorescence, 480/540 nm, fluorescein-equivalent; active compounds read high; max fluorescein-equivalent concentration, M; 59,000 tested, 0.91% active; AID 593; in the data active = max fluorescein-equivalent concentration above about 10 nM; inconclusive = between about 1.1 nM and that limit
#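 Each compound is tested across a concentration series in 100 mM Tris buffer at pH 8.0. After 15 min at room temperature, plates are imaged with 480 nm excitation and 540 nm emission filters, and intensities are converted to fluorescein-equivalent values.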
# A647 autofl: compound fluoresces in the A647 spectral region; Compound fluorescence, A647 channel (570/671 nm), Tris buffer; max dye-equivalent concentration, M; 59,000 tested, under 10 active;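 also: values scaled relative to a standard on each plate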
#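 Fluorescence read (570 nm ex, 671 nm em) after 15 min RT incubation of compounds in 100 mM Tris buffer, pH 8.0; values expressed as dye-equivalent concentration against a six-point A647 standard series on each plate.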
# Starred values were filed as active, the others as inactive; i = inactive; ? = inconclusive. Unless noted, no rule for the calls is given here.
SMILES,A488 fluor,Rhodamine fluor,Resorufin autofl,Texas Red fluor,Fluorescein fluor,A647 autofl
C[C@H](C(=O)c1ccccc1)[C@@H](c1ccccc1)N1CCOCC1,i,i,i,i,?,1.39e-08
CC1=C(C#N)C(=O)OC(C)(C)C1,?,i,i,i,5.04e-08M*,1e-09
CC(C)OCCCn1c(=NC(=O)c2ccncc2)c(C#N)cc2c(=O)n3ccccc3nc21,i,i,i,i,1.89e-08M*,1e-09
C[C@H]1[C@H](C)CC[C@]2(C(=O)O)CC[C@]3(C)C(=CC[C@@H]4[C@]5(C)C[C@H](O)[C@@H](O)[C@@](C)(CO)[C@@H]5[C@H](O)C[C@@]43C)[C@H]12,i,i,i,i,?,3.11e-08
CCN(CC)c1ccc2c(c1)C(=O)N(C)C2=O,i,i,i,?,1.13e-08M*,1.04e-08
CCOC(=O)N1CCN(Cc2nc3c(c(=O)n(C)c(=O)n3C)n2CCCc2ccccc2)CC1,?,?,?,?,5.55e-08M*,3.96e-08
OC[C@@H]1O[C@@H](n2cnc3cncnc32)[C@@H](O)[C@H]1O,i,i,i,?,?,2.9e-09
Cc1nn2cnc3sc4c(c3c2nc1=O)CCCC4,i,i,i,i,1.01e-08M*,1.3e-09
CCc1nnc(NC(=O)C2CCCN(c3nc4ccccc4s3)C2)s1 (stereo not given),i,i,i,i,?,3.82e-08
CCCCCNC(=O)C(C#N)c1nc2ccccc2nc1N1CCCC1 (stereo not given),2.89e-08M*,i,i,i,5.52e-07M*,1e-09
CCOC(=O)c1cnc(-n2nc(C)cc2C)nc1NC1CCCCC1,i,i,i,i,?,4.68e-08
C[C@@]12C[C@H](O)[C@@H]3[C@H](CCC4=CC(=O)CC[C@]43C)[C@H]1CC[C@@H]2c1csc(N)n1,i,i,i,?,?,1.4e-09
CN1Cc2sc(N)c(C#N)c2CC1(C)C,?,?,i,?,3.1e-08M*,1e-09
C=C(CO)[C@H]1Cc2c(ccc3c2O[C@H]2COc4cc(OC)c(OC)cc4[C@@H]2C3=O)O1,i,i,i,i,i,1.47e-08
CCN1CCN(c2nc3ccccc3nc2C(C#N)C(=O)OCc2ccccc2)CC1 (stereo not given),i,i,i,i,?,6.6e-09
C=CCn1c(/N=C/c2ccc(N(C)C)cc2)nc2ccccc21,i,i,i,i,2.07e-08M*,1e-09
COc1cc(/C=C\C(=O)CC(=O)/C=C\c2ccc(O)c(OC)c2)ccc1O,i,i,i,i,?,1e-09
CCOC(=O)C1CCCN(c2nc3ccccc3nc2C(C#N)C(=O)OC(C)C)C1 (stereo not given),1.35e-08M*,i,i,i,2.27e-07M*,2.52e-08
COCCn1c(=O)c(-c2ccc(OC)cc2)nc2cnc(Nc3ccccc3)nc21,i,i,i,i,2.38e-08M*,1e-09
COc1ccc(Oc2ncc3ncc(=O)n(C4CC4)c3n2)cc1,i,i,i,i,i,1e-09
N=c1oc2c3c4c(cc2cc1C(=O)Nc1ccccc1)CCCN4CCC3,2.52e-08M*,?,i,?,4.74e-07M*,4.85e-08
CC1CCc2cccc3c2N1c1cc(C#N)c(C#N)cc1O3 (stereo not given),?,i,i,?,6.28e-08M*,5e-09
COc1cc2c(cc1O)CC[C@@H]1[C@@H]2CC[C@@]2(C)[C@H](O)CC[C@H]12,i,i,i,i,?,3.11e-08
C/C(=C\COc1cc(=O)[nH]c2ccccc12)CC[C@@H](O)C(C)(C)O,i,i,i,i,i,1e-09
O=C1c2ccccc2-c2n[nH]c3cccc1c23,?,i,i,i,4.73e-08M*,8.6e-09
Cc1cc(-c2ccco2)n2c(nc3ccccc32)c1C#N,?,i,i,i,5.98e-08M*,1e-09
Cc1cc(-c2nnc(-c3cc4ccccc4oc3=O)o2)c(C)n1-c1ccccc1,i,i,i,i,i,1e-09
COCCCNC(=O)C(C#N)c1nc2ccccc2nc1N1CCCC1 (stereo not given),?,i,i,i,6.6e-08M*,1.62e-08

# Source: PubChem (National Center for Advancing Translational Sciences (NCATS))
